Reference: PubChem BioAssay (NCI)
Compounds without any hit were thinned out: in the full panel of roughly 83,000, 20% have a hit.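 Single-concentration screen, 48 h exposure, 96-well plates. Endpoint: percent growth. Below 10 = active.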 The source made the active and inactive calls.

Assays:
Assay in all cases: NCI-60 one-dose screen, 48 h (100 = growth as untreated, 0 = no growth, -100 = all killed)
[1] = system: K-562 leukemia; conditions: 10 µM unless noted
[2] = system: MALME-3M melanoma; conditions: 10 µM unless noted
[3] = system: MDA-MB-231 breast; conditions: 10 µM unless noted
[4] = system: RXF 393 renal; conditions: 10 µM unless noted
[5] = system: SF-268 CNS; conditions: 10 µM unless noted
[6] = system: SF-295 CNS; conditions: 10 µM unless noted
[7] = system: SF-539 CNS; conditions: 10 µM unless noted
[8] = system: UACC-257 melanoma; conditions: 10 µM unless noted
[9] = system: M14 melanoma; conditions: 10 µM unless noted
[10] = system: HT29 colon; conditions: 10 µM unless noted
[11] = system: SNB-75 CNS; conditions: 10 µM unless noted
[12] = system: SNB-19 CNS; conditions: 10 µM unless noted
[13] = system: U251 CNS; conditions: 10 µM unless noted
[14] = system: PC-3 prostate; conditions: 10 µM unless noted
[15] = system: SK-MEL-5 melanoma; conditions: 10 µM unless noted
[16] = system: UACC-62 melanoma; conditions: 10 µM unless noted
[17] = system: LOX IMVI melanoma; conditions: 10 µM unless noted
[18] = system: SK-MEL-28 melanoma; conditions: 10 µM
[19] = system: SK-MEL-2 melanoma; conditions: 10 µM unless noted
[20] = system: HCT-15 colon; conditions: 10 µM unless noted

Measured: growth

COc1cccc2cc(N(C)c3nc(C)nc4ccsc34)ccc12
inactive: [2] 52.5% | [3] 28.9% | [4] 40% | [5] 21.7% | [8] 37.7% | [11] 36% | [12] 24.1% | [13] 11.7% | [14] 12.7% | [16] 43.4% | [17] 16.3% | [18] 58.9% | [19] 13.1%
active: [1] 5.29% | [6] 3.17% | [7] -15.5% | [9] 9.85% | [10] -10.3% | [15] -63%

O=C(Nc1ccc(F)cc1F)c1cc(Br)ccc1O
inactive: [12] 12.1% | [17] 17% | [18] 16.5%
active: [1] 4.71% | [2] -30.1% | [3] -29.9% | [4] -5.34% | [5] 7.16% | [6] -24.5% | [7] 4.41% | [8] -15% | [9] 7.28% | [20] 9.98% | [11] -17.9% | [13] 3.39% | [14] -8.08% | [16] -19.7% | [19] -27.5%

Oc1c(CN2CCN(c3ccccc3F)CC2)cc(Br)c2cccnc12
inactive: [8] 11.3%
active: [1] 1.01% | [2] -58.2% | [3] -33.5% | [4] -57.5% | [5] 0.474% | [6] -72.5% | [7] -90.5% | [9] -3.56% | [20] -4.53% | [11] -92.2% | [12] -16.6% | [13] -83.5% | [14] 5.26% | [15] -10.3% | [17] -8.44% | [18] -78% | [19] -54.3%

O=C(NC1CCN(Cc2ccccc2)CC1)c1cc2nc(-c3ccc(Cl)s3)cc(C(F)(F)F)n2n1
active: [1] 5.49% | [2] -84.1% | [6] -68.6% | [7] 2.96% | [8] -65.5% | [13] -86.9% | [18] -97.4% | [19] -62.8%
inactive: [3] 57.1% | [4] 94.8% | [5] 66.7% | [9] 48.7% | [20] 94.7% | [11] 35.6% | [14] 72.2% | [15] 89.1% | [16] 97.3% | [17] 45.2%

C[C@@H](C(=O)NCCCC#Cc1cnc(Nc2ccc(C#N)cc2)nc1NC1CC1)N(C)C(=O)/C=C/CN(C)C
active: [4] -1.36% | [7] 9.99%
inactive: [1] 14.1% | [2] 22.5% | [3] 77.8% | [5] 48.4% | [6] 25.9% | [8] 40.2% | [9] 26.7% | [10] 19.3% | [11] 80.5% | [12] 58.9% | [13] 21.4% | [14] 63.2% | [15] 35.9% | [16] 52.2% | [17] 49% | [18] 52.1% | [19] 65.3%

COc1ccc(-c2cc(=O)c3c(OC)c4ccoc4c(/C=C/C=O)c3o2)cc1
inactive: [1] 12.2% | [2] 24.8% | [3] 53.6% | [4] 48.5% | [5] 36.2% | [6] 31.7% | [7] 14.8% | [8] 108% | [10] 79.1% | [12] 49% | [13] 16.4% | [14] 21.3% | [15] 32.1% | [16] 67.1% | [18] 89.1% | [19] 75.4%
active: [20] -54.1% | [11] -1.37% | [17] -11.8%

N#Cc1c(N)nc2c(c1N)C(c1ccc(F)cc1)c1ccc(N)cc1O2 (stereo not given)
inactive: [1] 104% | [2] 136% | [3] 118% | [4] 92.3% | [5] 105% | [6] 83.1% | [7] 103% | [8] 102% | [9] 111% | [10] 112% | [11] 86.6% | [12] 127% | [13] 102% | [14] 106% | [15] 96.1% | [16] 111% | [18] 109% | [19] 112%

COc1ccc(CCN2C(=O)CCSC2=S)cc1
inactive: [1] 29.2% | [2] 76.7% | [3] 59.2% | [4] 18.7% | [5] 46.2% | [6] 67.2% | [8] 85.4% | [9] 61.2% | [10] 18% | [11] 54.1% | [12] 84% | [13] 92.2% | [15] 94.1% | [16] 77.1% | [19] 85.4%
active: [7] 7.31% | [17] 8%

CNC(=O)c1cc(Oc2ccc(CC(=O)Nc3cc(C(C)(C)C)cn3C)cc2)ccn1
inactive: [1] 35.5% | [2] 50.6% | [3] 67.8% | [4] 105% | [5] 86.4% | [6] 45.4% | [7] 68.3% | [8] 56.5% | [20] 93.8% | [10] 88% | [11] 52.4% | [12] 69.9% | [13] 88.6% | [14] 75.9% | [16] 62.9% | [17] 67% | [18] 79.8% | [19] 67.1%
active: [15] 8.83%
